Records with an inconclusive call do not appear. Activity calls are given as the source filed them. The call rests on the fitted dose curve; in most records, active means well fitted inhibition curve with a large enough effect; inconclusive means small, poorly fitted or top-dose-only effect; inactive means flat fitted curve, though single readings scatter.
Key:
[1] = system: CRL-7250; test: Cytotoxic Profiling of Annotated Libraries Using Quantitative High-Throughput Screening (AID 1296008); settings: Five cell lines viability, CellTiter-Glo ATP luminescence, 48-72 h; max response: active compounds read low; on max response: on the % scale 0 is the no-effect control and ±100 the full control effect
How it was run: (§1)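 Cytotoxicity was measured as CellTiter-Glo ATP luminescence, read after 10 min at room temperature. Compound treatment of the cells lasted 48 or 72 hr at 37 degrees Celsius in a qHTS format.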

[2] = system: HaCat; test: as above; settings: Five cell lines viability, CellTiter-Glo ATP luminescence, 48-72 h; max response: active compounds read low
How it was run: as §1

[3] = system: KB-3-1; test: as above; settings: Five cell lines viability, CellTiter-Glo ATP luminescence, 48-72 h; max response: active compounds read low
How it was run: as §1

[4] = system: NIH3T3; test: as above; settings: Five cell lines viability, CellTiter-Glo ATP luminescence, 48-72 h; max response: active compounds read low
How it was run: as §1

[5] = system: HACAT; test: qHTS assay to identify novel small-molecules to repurpose for Merkel cell carcinoma treatment (AID 1296009); settings: MCC and control cell lines, CellTiter-Glo viability, 72 h; at 44.8 µM (top of the series) unless noted
How it was run: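 72 hr, 37 degree celsius; NPC 8-pt / MIPE 11-pt dose response; compound pinned in DMSO; CellTiter-Glo, 10 min RT, luminescence; normalized to no-cell and DMSO controls.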

Measured: max response
Further: nearly all actives have a fitted effect of over 60% in size.

CCNC1(C(N)=O)CN(c2nc(C)nc3c(-c4ccc(Cl)cc4)c(-c4ccccc4Cl)nn23)C1
inactive: [1] -17.8% | [2] | [3] -14.3% | [4] -3.55% | [5]

COc1cc(O)cc(/C=C/c2cccc(O)c2)c1
inactive: [1] 0.366% | [2] | [3] | [4] -7.28% | [5]

CCC(C)/C=C(C)/C=C/C1=CC2=C(Cl)C(=O)C(C)(OC(C)=O)C(=O)C2(O)C(OC)O1 (stereo not given)
inactive: [1] | [2] | [3] | [4] | [5] inactive [at 17.4 µM]

CC1OC2OC(=O)C3(C)CC4C5(CO5)C5=CC(=O)OC(C)(C)C5=CC(=O)C4(C)C(C1=O)C23 (stereo not given)
inactive: [1] -8.36% | [2] | [3] | [4] 1.81% | [5] inactive [at 17.4 µM]

CC12CCC3C1C(c1c(cc(O)c(C(=O)c4ccccc4)c1O)O2)C3(C)C (stereo not given)
inactive: [1] 3.27% | [2] | [3] -20.8% | [4] -2.16% | [5]

CC(=O)O[C@@H]1CC[C@@]2(C)C(CC[C@]3(C)C2[C@H](O)C=C2[C@H]4[C@@H](C)[C@H](C)CC[C@]4(C)CC[C@]23C)[C@@]1(C)C(=O)O (stereo not given in full)
inactive: [1] -13.3% | [2] | [3] | [4] | [5] inactive [at 17.4 µM]

CC(=O)OC1CC(C)(C(=O)O)CC2C3=CC(=O)C4C5(C)CCC(OC6OC(C(=O)O)C(O)C(O)C6OC6OC(C(=O)O)C(O)C(O)C6O)C(C)(C)C5CCC4(C)C3(C)CCC12C (stereo not given)
inactive: [1] -2.54% | [2] | [3] 3.1% | [4] 1.8% | [5] inactive [at 9.27 µM]

— PubChem BioAssay (NCATS)
